# Records with an inconclusive call do not appear. Entries that show only a call come without a potency. A number with no mark means an inactive call. Calls of active or inactive are those of the source. Calls follow the shape of the dose curve; as a rule, active = well fitted inhibition curve with a large enough effect; inconclusive = small, poorly fitted or top-dose-only effect; inactive = flat fitted curve, though single readings scatter.
# Tests used:
# CRL-7250 = normal cell line; test: Cytotoxic Profiling of Annotated Libraries Using Quantitative High-Throughput Screening (AID 1296008); conditions: Five cell lines viability, CellTiter-Glo ATP luminescence, 48-72 h; max response: hits give low values
# Outline: (§1)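 Cells exposed to compounds for 48 or 72 hr at 37 degrees Celsius. Viability read as ATP-coupled luminescence with CellTiter-Glo after 10 min at room temperature.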
# HEK293 = test: as above; conditions: Five cell lines viability, CellTiter-Glo ATP luminescence, 48-72 h; max response: hits give low values
# Outline: as §1
# HaCat = test: as above; conditions: Five cell lines viability, CellTiter-Glo ATP luminescence, 48-72 h; max response: hits give low values
# Outline: as §1
# PC26 = test: qHTS profiling for inhibitors of Plasmodium falciparum proliferation (AID 504749); conditions: P. falciparum in erythrocytes, SYBR Green DNA, 72 h; series mostly up to 28.7 µM
# Outline: (§2)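 Readout was DNA-dye fluorescence from lysed cultures, ex 485/em 535 nm. Parasitized red cells had grown 72 h with compound; data scaled between 0.29 uM artemisinin and DMSO wells and corrected using vehicle-only plates.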
# PC49 = test: as above; conditions: P. falciparum in erythrocytes, SYBR Green DNA, 72 h; series mostly up to 28.7 µM
# Outline: as §2
# SC27B = test: as above; conditions: P. falciparum in erythrocytes, SYBR Green DNA, 72 h; series mostly up to 28.7 µM
# Outline: as §2
# TAB109 = test: as above; conditions: P. falciparum in erythrocytes, SYBR Green DNA, 72 h; series mostly up to 28.7 µM
# Outline: as §2
# TAB113 = test: as above; conditions: P. falciparum in erythrocytes, SYBR Green DNA, 72 h; series mostly up to 28.7 µM
# Outline: as §2
# TAB165 = test: as above; conditions: P. falciparum in erythrocytes, SYBR Green DNA, 72 h; series mostly up to 28.7 µM
# Outline: as §2
# W2 = test: as above; conditions: P. falciparum in erythrocytes, SYBR Green DNA, 72 h; series mostly up to 28.7 µM
# Outline: as §2
# Also: nearly all actives have a fitted effect of over 60% in size.
# Potency is read from the fitted curve at half-maximal effect.
smiles,measurement,setting,value
CCN1C[C@]2(OC(=O)c3ccccc3NC(C)=O)CC[C@H](OC)[C@@]34[C@@H]2C[C@@H]([C@@H]13)[C@@]1(O)C[C@H](OC)[C@H]2C[C@@H]4[C@]1(O)[C@H]2OC,max response,CRL-7250,-8.79%
same,max response,HEK293,-11.1%
same,outcome,HaCat,inactive
C=C[C@H]1CN2CC[C@H]1C[C@@H]2[C@@H](O)c1ccnc2ccccc12,max response,CRL-7250,-1.31%
same,max response,HEK293,-22.7%
same,max response,HaCat,1.51%
N#CC(OC1OC(COC2OC(CO)C(O)C(O)C2O)C(O)C(O)C1O)c1ccccc1 (centres undefined),outcome,CRL-7250,inactive
same,outcome,HEK293,inactive
same,outcome,HaCat,inactive
COc1ccc2c3c1O[C@H]1C(=O)CC[C@H]4[C@@H](C2)N(C)CC[C@]314,Potency,PC26,inactive
same,Potency,PC49,inactive
same,Potency,SC27B,inactive
same,Potency,TAB109,inactive
same,Potency,TAB113,inactive
same,Potency,TAB165,inactive
CC1CCC(C(C)C)C(OC(=O)c2ccccc2N)C1 (centres undefined),Potency,PC26,inactive
same,Potency,PC49,inactive
same,Potency,SC27B,inactive
same,Potency,TAB109,inactive
same,Potency,TAB113,inactive
COc1cc(CCNCc2ccccc2O)c(OC)cc1C#N,outcome,CRL-7250,inactive
same,max response,HEK293,2.88%
same,outcome,HaCat,inactive
O=[N+]([O-])C(Br)(CO)CO,Potency,PC26,inactive
same,Potency,PC49,inactive
same,Potency,SC27B,inactive
same,Potency,TAB109,inactive
same,Potency,TAB113,inactive
same,Potency,TAB165,inactive
C/C=C(\C)C(=O)OC1CC2C(CC=C3CC(OC4CC(OC)C(OC5CC(OC)C(OC6OC(C)C(OC7OC(CO)C(O)C(O)C7O)C(OC)C6O)C(C)O5)C(C)O4)CCC32C)C2(O)CCC(C(C)=O)C12C (centres undefined),outcome,CRL-7250,inactive
same,max response,HEK293,-9.26%
same,outcome,HaCat,inactive
C[C@@]12C[C@@H](c3ccoc3)OC(=O)C1CC[C@]1(C)[C@H]2[C@H]2C=C[C@]1(O)C(=O)O2 (some centres undefined),outcome,CRL-7250,inactive
same,outcome,HEK293,inactive
same,max response,HaCat,-0.33%
CC(=O)OC1CC(O)C2(C)C(CC(OC(C)=O)C3(C)C2CCC2(C)C(c4ccoc4)C(=O)C4OC423)C1(C)C (centres undefined),max response,CRL-7250,-9.87%
same,outcome,HEK293,inactive
same,max response,HaCat,-22.5%
O=C1CC[C@@]2(O)C3Cc4ccc(O)c5c4C2(CCN3CC2CC2)[C@H]1O5 (some centres undefined),Potency,PC26,inactive
same,Potency,PC49,inactive
same,Potency,SC27B,inactive
same,Potency,TAB109,inactive
same,Potency,TAB113,inactive
same,Potency,TAB165,inactive
CN1C(=O)c2ccccc2NC(=O)[C@]12O[C@@H]2c1ccccc1,max response,CRL-7250,-12.4%
same,outcome,HEK293,inactive
same,max response,HaCat,-12.1%
CC1=C2C[C@H]3[C@@H](CC=C4C[C@@H](O)CC[C@@]43C)[C@@H]2CC[C@]12O[C@@H]1C[C@H](C)CN[C@H]1[C@H]2C,max response,CRL-7250,0.632%
same,outcome,HEK293,inactive
same,max response,HaCat,3.98%
CN1CCCC1CCOC(c1cc2nccc(C(=O)O)c2[nH]1)c1ccccc1Cl (centres undefined),outcome,CRL-7250,inactive
same,max response,HEK293,1.78%
same,max response,HaCat,-3.9%
C=CC(C)(O)CC/C=C(\C)C(=O)O[C@H]1[C@H](O)[C@@H](CO)O[C@@H](OC(=O)[C@]23CCC(C)(C)CC2C2=CCC4[C@@]5(C)CC[C@H](O[C@@H]6O[C@H](CO[C@@H]7OC[C@H](O)[C@H](O)[C@H]7O[C@@H]7OC[C@@H](O)[C@H](O)[C@H]7O)[C@@H](O)[C@H](O)[C@H]6O)C(C)(C)C5CC[C@@]4(C)[C@]2(C)CC3)[C@@H]1OC1OC(C)C(O[C@@H]2OC[C@@H](O)[C@H](O[C@@H]3OC[C@@H](O)[C@H](O)[C@H]3O)[C@H]2O)C(O)C1O (some centres undefined),max response,CRL-7250,-5.86%
same,max response,HEK293,0.313%
same,outcome,HaCat,inactive
C[CH2][Hg][S]c1ccccc1C(=O)O,Potency,PC26,3790 nM (active)
same,Potency,PC49,2240 nM (active)
same,Potency,SC27B,3980 nM (active)
same,Potency,TAB109,2510 nM (active)
same,Potency,TAB113,3160 nM (active)
same,Potency,TAB165,2240 nM (active)
same,Potency,W2,2130 nM (active)
same,Potency,CRL-7250,16800 nM (active)
OCCCCC#Cc1cncc(OC[C@@H]2CCN2)c1,outcome,CRL-7250,inactive
same,max response,HEK293,-3.98%
same,outcome,HaCat,inactive
COC1CC(OC2CCC3(C=O)C(CCC4C3CCC3(C)C(C5=CC(=O)OC5)CCC43O)C2)OC(C)C1OC1OC(CO)C(O)C(O)C1O (centres undefined),Potency,CRL-7250,96.8 nM (active)
same,Potency,HEK293,193 nM (active)
same,Potency,HaCat,685 nM (active)
CN1[C@H]2C[C@H](OC(=O)[C@H](CO)c3ccccc3)C[C@@H]1[C@@H](O)C2,max response,CRL-7250,-1.08%
same,outcome,HEK293,inactive
same,outcome,HaCat,inactive
COC1CC(O[C@H]2CC[C@@]3(C)C(=CCC4C3C(O)[C@@H](O)[C@]3(C)[C@@H](C(C)=O)CC[C@]43O)C2)OC(C)C1OC1CC(OC)C(OC2OC(C)C(O)C(O)C2O)C(C)O1 (some centres undefined),max response,CRL-7250,-8.18%
same,outcome,HEK293,inactive
same,outcome,HaCat,inactive
COC1=CC(=O)O[C@@H](CCc2ccccc2)C1,outcome,CRL-7250,inactive
same,max response,HEK293,0.422%
same,max response,HaCat,3.86%

# Reference: PubChem BioAssay (NCATS)
